Screening results: PubChem BioAssay, several laboratories
PP1 inh = blocks human PP1-alpha phosphatase, a PP5 counter-screen | P62136 | purified PP1alpha, OMFP fluorescence | inhibition, % at 6.7 µM | 0.9% of 320,000 active;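 active means inhibition above the mean inhibition of all tested compounds plus 3 SD, computed separately for each screening campaign, cut at about 15% in these data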
ATG4B inh = ATG4B (human) cysteine protease inhibition; ATG4B cleavage of LC3-PLA2, NBD-HPC fluorescence, 1 h; 0.51% of 340,000 active; inhibition, % at 8.33 µM; in the data active means inhibition above about 40%
Target sequence (Q9Y4P1 whole entry, looked up): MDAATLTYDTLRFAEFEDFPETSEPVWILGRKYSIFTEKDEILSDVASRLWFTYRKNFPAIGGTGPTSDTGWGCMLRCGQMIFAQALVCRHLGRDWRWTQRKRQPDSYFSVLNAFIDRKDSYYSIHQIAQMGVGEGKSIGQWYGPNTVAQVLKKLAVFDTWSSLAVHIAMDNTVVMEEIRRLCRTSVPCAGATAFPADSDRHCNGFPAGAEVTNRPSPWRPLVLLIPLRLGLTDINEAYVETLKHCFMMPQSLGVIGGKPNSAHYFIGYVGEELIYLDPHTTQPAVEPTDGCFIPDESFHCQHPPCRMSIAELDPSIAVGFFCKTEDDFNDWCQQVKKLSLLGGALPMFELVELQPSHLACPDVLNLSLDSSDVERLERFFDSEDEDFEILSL
H9c2 protect = protects H9c2 cardiomyocytes from peroxide injury; H2O2 injury protection, ATPLite, 2 h; 0.63% of 360,000 active; protection from H2O2 cell death, % at 20 µM; AID 588492;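 active means compounds giving at least 50% protection of heart cells from peroxide-induced death in the single-dose screen, raw or plate-pattern-corrected value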
PP5 inh = inhibitors of human protein phosphatase 5 (PP5). purified PP5c, OMFP substrate fluorescence. inhibition, % at 6.7 µM. 0.18% of 320,000 active;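 active means inhibition above the campaign's mean inhibition across all tested compounds plus 3 SD, cut at about 9.5% in these data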
PP1 confirm = human PP1 phosphatase inhibition, confirmation; shares compounds with PP1 inh; purified PP1alpha, OMFP substrate fluorescence; inhibition, % at 6.7 µM; 52% of 1,900 active; AID 2358;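 active means mean PP1 inhibition above a set limit taken from the earlier primary screen, cut at about 15% in these data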
PP5 counter = counter-screen for PP1 inhibitors: human PP5 phosphatase inhibition; purified PP5c, OMFP fluorescence; 4% of 1,900 active; AID 2360; inhibition, % at 6.7 µM; shares compounds with PP1 inh;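 active means mean PP5 inhibition over triplicate wells above about 9.5% taken from the earlier PP1 screen, limit read from the data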
Numbers stand for hits; - = inactive; . = not tested or not shown. Hits are enriched below; roughly 1.9% of the tested compounds scored in any of these assays.

SMILES	PP1 inh	ATG4B inh	H9c2 protect	PP5 inh	PP1 confirm	PP5 counter
CC(C)(C)c1cc(Br)ccc1OCC(=O)Nc1ncn[nH]1	23.4	-	-	-	19.6	-
O=[N+]([O-])c1cc(/C=N/n2c(-c3ccncc3)n[nH]c2=S)ccc1Cl	25.4	-	-	-	-	-
CC(C)(C)C(=O)Nc1ccc(S(=O)(=O)N2CCC(c3nc4ccccc4[nH]3)CC2)cc1	-	-	-	-	.	.
C#CCOCCOCCOCCNc1nc(N2CCN(C(=O)CCCCCCCCCCNC(=O)[C@@H](CCC(=O)O)n3cc(CCCCCN)nn3)CC2)nc(N2CCN(C(=O)CCCCCCCCCCNC(=O)[C@H](CCCCN)n3cc(C[C@@H](C)CC)nn3)CC2)n1	18	-	-	-	-	-
CCCCS(=O)(=O)Nc1ccc(N2CCOCC2)c(S(=O)(=O)N2CCOCC2)c1	-	-	-	-	.	.
CC(Oc1ccccc1)C(=O)N=C1SC2CS(=O)(=O)CC2N1c1cccc(F)c1 (centres undefined)	-	-	-	-	.	.
COc1ccc(Sc2nc(-c3ccccn3)ncc2OC)cc1	57.0	-	-	-	55.9	-
CCC1(c2ccccc2)NC(=O)N(CC(=O)Nc2cc(S(=O)(=O)N3CCCCC3)ccc2OC(C)C)C1=O (centres undefined)	18	-	-	-	-	-
O=C(c1ccc(Cn2c(=S)[nH]c3ccc(N4CCOCC4)cc3c2=O)cc1)N1CCN(c2ccc(F)cc2)CC1	17.6	-	-	-	19.1	-
C#CCOCCOCCOCCNc1nc(N2CCN(C(=O)CCCCCCCCCCNC(=O)[C@H](CCCCN)n3cc(C[C@@H](C)CC)nn3)CC2)nc(N2CCN(C(=O)CCCCCCCCCCNC(=O)[C@@H]([C@H](C)O)n3cc(C)nn3)CC2)n1	61	53	-	-	47	-
O=C1[C@H]2[C@@H](c3ccccc3)N[C@]3(CCCN(Cc4ccc(C(F)(F)F)cc4)C3=O)[C@H]2C(=O)N1Cc1ccccc1	.	.	-	.	.	.
O=C(CSc1nnc2ncccn12)Nc1cccc2ccccc12	-	-	-	-	.	.
Cc1ccsc1C(=O)NCc1ccccc1Cl	-	-	-	-	.	.
CCOC(=O)c1cc(NC(=O)C2C3C=CC(O3)C2C(=O)O)cc(C(=O)OCC)c1 (centres undefined)	16.9	-	-	22.6	-	-
Cc1ccc(Nc2c(-c3ccc(N4CCOCC4)cc3)nc3cnccn23)cc1	63.3	-	-	-	-	-
COc1ccc(CNC[C@@H](CCCCN(C)Cc2ccc(OC)cc2)N2C[C@H](c3ccccc3)N(CCc3ccc(Cl)c(Cl)c3)C(=O)C2=O)cc1	39.4	-	-	-	-	-
COc1ccc(C(=O)CSc2nc(N)nc(SC)c2C#N)cc1	27	-	-	-	28	-
CCn1cc(C(=O)N2CCc3ccccc32)c(=O)c2cc(S(=O)(=O)N3CCOCC3)ccc21	-	-	-	-	.	.
O=C1CC(C(=O)Nc2ccc(Cl)c(Cl)c2)S/C(=N\N=C\c2ccco2)N1 (centres undefined)	22.5	-	-	-	-	-
CCOC(OCC)c1cn(Cc2ccc(C(=O)c3ccccc3)cc2)nn1	-	-	-	-	.	.
NC(=O)CC(NC(=O)Cc1cccc2ccccc12)c1ccc(NC2CCCCCC2)c([N+](=O)[O-])c1 (centres undefined)	24	-	-	-	24	-
CCCCC1=CC2=C(c3ccco3)C(=O)C(C)(OC(=O)c3ccc(OC)cc3)C(=O)C2=CN1Cc1ccccc1 (centres undefined)	-	-	-	-	.	.
COc1ccc(S(=O)(=O)NC2CC(=O)N(c3ccccc3)C2)cc1C (centres undefined)	-	-	-	-	.	.
COc1ccc(C(=O)c2sc3nc(-c4ccccc4)ccc3c2N)cc1OC	20	-	-	-	-	-
CCOC(=O)c1[nH]c2ccccc2c1CCCN1C(=O)c2ccccc2C1=O	32	-	-	-	25	-
SMILES	PP1 inh	ATG4B inh	H9c2 protect	PP5 inh	PP1 confirm	PP5 counter
Cc1ccccc1S(=O)(=O)N1CCN(c2ccc3c(c2)C2CC3CCN2C(=O)OCc2ccccc2)CC1 (centres undefined)	.	.	-	.	.	.
c1cc2ccc3ccc(-n4cnnn4)c4ccc(c1)c2c34	19.6	-	-	-	23.3	-
COc1ccc(Cc2nnc(NC(=O)Nc3ccc(F)cc3)s2)cc1	21.6	-	-	-	-	-
O=C(NCCCNC(=O)c1cc(Cl)ccc1Cl)c1ccccn1	-	-	-	-	.	.
Cc1nc(N2CCNCC2)c2c3c(sc2n1)CCCC3	-	-	-	-	.	.
CCN(CC)CCN1C(=O)/C(=C\c2ccc(Cl)c([N+](=O)[O-])c2)SC1=Nc1ccc(OC)cc1	18.7	-	-	-	-	-
O=C(NNC(=O)c1cccc2ccccc12)c1cccc(Cl)c1	.	-	-	.	.	.
CC(C)(C)c1ccccc1OCC(=O)Nc1ncn[nH]1	-	-	-	-	.	.
COc1ccc(S(=O)(=O)N2CCN(c3nc(-c4cccnc4)nc4ccccc34)CC2)cc1	20.8	-	-	-	16.6	-
Fc1ccc(CSc2ccc3nnc(-c4ccccn4)n3n2)cc1	-	-	-	-	.	.
O=C(COC(=O)c1cccnc1Cl)NC(=O)c1ccc(OC(F)F)cc1	.	-	-	.	.	.
COC(=O)c1cc2c(C)cc3ccc(C)cn3c-2c1C(=O)OC	-	-	-	-	.	.
COc1cc([N+](=O)[O-])cc(/C=N/NC(=O)c2cc(-c3ccccc3)nc3ccccc23)c1O	40.0	-	-	-	40.1	-
Cc1cccc2sc(NNC(=O)c3ccc(S(=O)(=O)N4CC(C)CC(C)C4)cc3)nc12 (centres undefined)	23.2	-	-	-	19.4	-
C#CCOCCOCCOCCNc1nc(N2CCN(C(=O)CCCCCCCCCCNC(=O)[C@@H](CCSC)n3cc(CCO)nn3)CC2)nc(N2CCN(C(=O)CCCCCCCCCCNC(=O)[C@H](CCCN=C(N)N)n3cc(C[C@@H](C)CC)nn3)CC2)n1	49	46	-	-	39	-
O=S(=O)(Cc1cc(NCc2ccccc2)nc(-c2ccccn2)n1)c1ccccc1	39	-	-	-	46	-
